# IDE act: IDE (human) activation, cell-based; P14735; HEK cells, FAbeta-B cleavage, fluorescence polarization; 0% vehicle, 100% cell-free pure enzyme wells; activation, % at 5.96 µM; actives 0.073% (n = 340,000);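 active = activation above the mean of all tested compounds plus 3 SD, set per screening campaign, cut at about 17% in these data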
# Rin1 Abl inh: human Rin1-Abl interaction inhibition | TR-FRET Rin1/Abl binding, biochemical | P00519+Q13671 | actives 0.4% (n = 360,000) | AID 588664 | inhibition, % at 7.35 µM; in the data active = inhibition above about 5%, passing the limit was not always enough
# TPT1 inhibitor: inhibitors of Candida albicans tRNA 2'-phosphotransferase TPT1; recombinant caTPT1, FP RNA substrate dephosphorylation; inhibition, % at 5 µM; actives 0.81% (n = 300,000);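 active = inhibition above the mean of all tested compounds plus 3 SD, set per screening campaign, cut at about 24% in these data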;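 also: plate controls were DMSO alone for no effect and ferristatin control at 100 nM for full effect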
# IDE cell inh: inhibitors of human insulin-degrading enzyme in cells; AID 434962; P14735; actives 0.41% (n = 320,000); inhibition, % at 5.59 µM; HEK cells, FAbetaB cleavage, fluorescence polarization;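 active = percent inhibition above the average of all tested compounds plus 3 SD, set per screening campaign, cut at about 16% in these data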;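 also: IDE supplied by intact live HEK cells; FP after avidin binding of uncleaved biotin substrate so inhibition keeps polarization high; 0% = DMSO wells and 100% = 60 µM reference IDE inhibitor Ii1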
# Rpn11 inh: Rpn11 (human) deubiquitinase inhibition | inhibition, % at 20 µM | actives 0.59% (n = 360,000) | AID 588493 | O00487 | human 26S proteasome, Ub4-pepOG fluorescence polarization; 20S core pre-blocked with epoxomicin;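 active = inhibition at 20 µM, scaled to each plate's controls, above about 33%, limit read from the data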
# Calb FLC: affects C. albicans growth with fluconazole; C. albicans CaCi-2 (fluconazole-resistant clinical isolate) + fluconazole, Alamar Blue growth, 48 h; growth inhibition, % (test concentration not listed); actives 0.57% (n = 300,000);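 active = growth inhibition above about 58% in most replicates, limit read from the data, passing the limit was not always enough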;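 also: all wells also contain fluconazole at 8 µg/ml as a sub-toxic cotreatment; 0% = median of DMSO wells and 100% = median of geldanamycin control wells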
# Rpn11 inh conf: Rpn11 inhibition confirmation, single concentration; shares compounds with Rpn11 inh; purified human 26S proteasome, Ub4-pepOG fluorescence polarization; proteasome pretreated with epoxomicin; inhibition, % at 20 µM; actives 29% (n = 1,900); AID 602318
# MMP-2 inh: blocks human MMP-2, flagging nonselective RPN11 hits; shares compounds with Rpn11 inh; recombinant MMP-2, FRET peptide cleavage fluorescence; inhibition, % at 20 µM; actives 4% (n = 1,900); AID 602330;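 also: human MMP-2 activated beforehand with APMA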
# Thrombin inh: thrombin (bovine) inhibition counter-screen; shares compounds with Rpn11 inh; bovine thrombin cleavage of Ub4-pepOG, fluorescence polarization; inhibition, % at 20 µM; actives 13% (n = 1,900); AID 602333;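 active = mean inhibition at least 40% at 20 µM, or signal 3 deviations below plate average, so some actives read negative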;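 also: plate controls were thrombin with DMSO for no effect and buffer wells lacking thrombin for full effect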
# Target sequence (P00735 whole entry, looked up): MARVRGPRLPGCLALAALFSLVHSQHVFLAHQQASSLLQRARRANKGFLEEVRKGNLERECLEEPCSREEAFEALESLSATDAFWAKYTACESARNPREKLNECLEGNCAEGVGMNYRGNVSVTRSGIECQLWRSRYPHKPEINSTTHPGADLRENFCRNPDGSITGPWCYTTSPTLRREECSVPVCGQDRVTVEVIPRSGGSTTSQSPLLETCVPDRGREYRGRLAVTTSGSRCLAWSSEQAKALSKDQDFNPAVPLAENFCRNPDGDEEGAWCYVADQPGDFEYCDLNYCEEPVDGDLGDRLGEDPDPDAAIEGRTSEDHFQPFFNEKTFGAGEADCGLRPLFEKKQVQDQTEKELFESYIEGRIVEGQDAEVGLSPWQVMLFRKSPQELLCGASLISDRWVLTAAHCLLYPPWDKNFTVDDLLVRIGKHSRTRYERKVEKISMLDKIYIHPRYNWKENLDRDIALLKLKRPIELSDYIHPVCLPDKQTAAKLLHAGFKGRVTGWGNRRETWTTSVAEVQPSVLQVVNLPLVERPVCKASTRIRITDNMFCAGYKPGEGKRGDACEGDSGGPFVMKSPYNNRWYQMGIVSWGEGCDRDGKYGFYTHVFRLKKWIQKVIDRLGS
# * marks the source's active call; other numbers are inactive results; ? = inconclusive; nt = no result given. Only some compounds are listed: those with a hit (about 2.3% of all), similar ones and a draw of the others. Rule as the data show it, unless noted: active = inhibition above about 40%; inactive = the rest.
SMILES,IDE act,Rin1 Abl inh,TPT1 inhibitor,IDE cell inh,Rpn11 inh,Calb FLC,Rpn11 inh conf,MMP-2 inh,Thrombin inh
CCS(=O)(=O)N1N=C(c2cccs2)CC1c1cc2cc(C)ccc2nc1Cl (stereo not drawn),-3,-6,4,-1,64*,23,34,-9,24
Cc1ccc(CCC(=O)Nc2ccc(Br)cc2)o1,-3,1,nt,nt,3,3,nt,nt,nt
COC(=O)c1sc(N2C(=O)C(O)=C(C(=O)c3ccc(C)o3)C2c2cccs2)nc1C (stereo not drawn),4,4,10,2,49*,-10,5,12,-26
CSc1nsc(/C=C/Nc2ccc(F)cc2)c1C#N,-2,-1,24,3,64*,nt,28,-37,16
Cc1cc(C)c(S(=O)(=O)n2ccc(-c3ccc(OCCN(C)c4ccccn4)cc3)n2)c(C)c1,4,6,-2,-4,92*,-6,-39,-14,-13
Cn1c(=O)c2ncn(CC(=O)Nc3ccc4c5c(cccc35)CC4)c2n(C)c1=O,-5,-3,11,6,52*,7,34,-12,19
Cc1cc(C)c2c(=O)n(CC(=O)N3CCC(N4CCCCC4)CC3)sc2n1,-56,0,-1,7,0,-2,nt,nt,nt
Cn1c(C(=O)NCCCN2CCCCCC2)cc2c(=O)n(C)c3ccccc3c21,-2,3,-2,-2,68*,nt,-8,-39,-7
COc1ccc(-n2c(=O)/c(=C\c3cccs3)s/c2=C(/C#N)C(=O)NCCN2CCOCC2)cc1,-2,-2,22,6,105*,0,38,15,44*
CCn1c(SCC(=O)Nc2ccc(-c3nc4ccc(C)cc4s3)cc2)nnc1-c1ccccc1,nt,nt,-3,3,nt,0,nt,nt,nt
O=C(N/N=C/c1cccc([N+](=O)[O-])c1)c1ccc(Br)cc1,-1,3,0,5,42*,-10,17,41*,1
COc1cccc(-n2nnnc2SCC(=O)Nc2ccc(OC)cc2OC)c1,-1,0,-1,-1,2,9,nt,nt,nt
CCOc1ccc(C(=O)Nc2cccc(-c3nc4cccnc4o3)c2)cc1Cl,8,4,3,-2,55*,2,19,-24,3
COc1cc2oc3ccccc3c2cc1N(CC(=O)N(C)C)S(=O)(=O)c1ccccc1,2,-2,-1,0,116*,14,-1,20,-14
S=C(c1cn(CCOc2ccccc2)c2ccccc12)N1CCCC1,-2,-1,2,-4,21,-1,nt,nt,nt
O=C1NC(=Nc2ccc3ccccc3c2)S/C1=C/c1ccco1,5,4,19,1,40*,-5,25,-21,16
Cc1cc2nc(/C=C/c3nc4cc(C)c(C)cc4[nH]3)[nH]c2cc1C,-1,1,13,-1,56*,-1,4,-5,-30
Cc1occc1-c1nnc(SCC(=O)NCCc2ccccc2)n1Cc1ccccc1,5,-4,6,4,85*,0,13,-23,11
CCCSC1=N/C(=C\C=C\c2ccco2)C(=O)S1,3,3,18,3,81*,-12,4,34,7
CCOC(=O)c1c(NC(=O)CN2CCCc3ccccc32)sc(C)c1CC,0,-1,5,2,44*,0,-1,-26,6
Cc1cc(C)cc(OCC(=O)OCC(=O)N2CCc3ccccc32)c1,4,0,-1,3,2,-4,nt,nt,nt
COc1ccc(CCn2c(C(C)C)nc3oc4ccccc4c(=O)c3c2=O)cc1,4,-2,3,8,-1,23,nt,nt,nt
CCOc1ccc(OCc2ccc(C(=O)Nc3cccnc3)cc2)cc1,-4,0,nt,0,2,nt,nt,nt,nt
c1ccc(Nc2nc(NCC3CCCO3)c3ccccc3n2)cc1 (stereo not drawn),-8,2,-3,3,-12,?,nt,nt,nt
COc1ccc(N2CC(C(=O)NC3CCSC3=O)CC2=O)cc1 (stereo not drawn),4,2,-1,4,4,0,nt,nt,nt
SMILES,IDE act,Rin1 Abl inh,TPT1 inhibitor,IDE cell inh,Rpn11 inh,Calb FLC,Rpn11 inh conf,MMP-2 inh,Thrombin inh
Cc1ccc2c(c1)=N/C(=N\c1[nH]c(O)c3ccccc13)N=2,nt,-6,nt,nt,nt,nt,nt,nt,nt
Cc1ccc(NC(=O)COC(=O)Cc2cccs2)cc1S(=O)(=O)N1CCOCC1,-3,2,-3,10,-4,2,nt,nt,nt
CC(C)(NC(=O)c1ccccc1)c1nc2ccccc2s1,-4,0,-3,3,0,-4,nt,nt,nt
Cc1nc(N2CCCCC2)nc(N2CCCCC2)c1C=O,1,0,11,6,58*,-11,25,-61,-4
CCCCOC(=O)Nc1nnc(CCOCC)s1,1,3,0,6,34*,-1,-1,-15,-3
O=C(CSc1ncccn1)N1CCCCCC1,1,-1,nt,0,-6,nt,nt,nt,nt
Cc1ccc(-c2n[nH]c(=O)c3ccccc23)cc1S(=O)(=O)NCC1CCCO1 (stereo not drawn),-6,0,-1,4,1,0,nt,nt,nt
Cc1ccc(Cl)cc1NC(=O)c1cnn2c1NC(c1ccco1)CC2C(F)(F)F (stereo not drawn),-7,0,10,-4,40*,-10,-15,-6,-43
CCOC(=O)c1c(NC(=O)CSc2nc3cccnc3n2C)sc(C(C)=O)c1C,-1,1,8,7,35*,-4,21,-23,-5
COc1ccc(/C=C2\SC(=S)N(CCC(=O)Nc3ccc(C(=O)O)cc3)C2=O)cc1OC,4,4,-1,2,4,nt,nt,nt,nt
COc1ccc(/C=C(\C#N)C(=O)NCc2ccccc2)cc1O,-1,3,-1,0,3,-7,nt,nt,nt
Cc1ccc(S(=O)(=O)N2CCCCC2)cc1NC(=O)COC(=O)c1ccc2c(c1)OCO2,-2,-1,1,5,1,-25,nt,nt,nt
CCOC(=O)Cc1csc(NC(=O)c2ccc(Cl)nc2)n1,3,-1,12,2,36*,14,21,-33,-1
Cn1c(=O)c2cc(S(=O)(=O)NC(C(=O)Nc3cccc(F)c3)c3ccccc3)ccc2n(C)c1=O (stereo not drawn),4,0,0,3,47*,0,72*,-32,-16
CCc1ccc(C(=O)NNc2ccc(Cl)cc2)cc1,3,1,-2,2,37*,0,-4,-22,-9

# Source: PubChem BioAssay (several laboratories)
